Pf Dd2 growth: inhibitors of Plasmodium falciparum Dd2 growth. hit rate 4.3% among 120,000. AID 1347417. P. falciparum Dd2 growth, SYBR Green, 72 h. Potency, µM (titrated, usually from 28.9 µM), without a hit: at the highest dose activity, negative = inhibition, actives largely listed as inhibitors; active = well fitted inhibition curve with a large enough effect;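 note: plate controls were DMSO vehicle for no effect and reference drug for full effect; nearly all actives have a fitted effect of over 65% in size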
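Infected erythrocytes (Dd2, 0.3% parasitemia, 2.5% hematocrit final) are added to compound in RPMI-1640/Albumax II medium, grown 72 h at 37C in low oxygen, then lysed with saponin/Triton-X containing SYBR Green and read by fluorescence.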
Numbers without * were called inactive; [ ] = another dose, or the depositor's remark. Many of the other results were omitted from the sample, so hits are more common in it than they were. Potency is the fitted concentration of half-maximal effect.

Results for CCOc1cc2c(cc1OCC)C(CC(=O)OC)N(C(=O)Nc1cc(C)cc(C)c1)CC2 (centres undefined) ?
Pf Dd2 growth: 20%

What do the screens show for `Cc1ccc(C(=O)Nc2ccc(F)cc2)cc1S(=O)(=O)N1CCCCCC1`?
Pf Dd2 growth: -37%

What do the screens show for `Cc1cc(C(F)(F)F)nc(CCNC(=O)C2CC3(CCNCC3)CN2)n1` (centres undefined)?
Pf Dd2 growth: -18%

What do the screens show for `O=C1CC(c2ccccc2)N(S(=O)(=O)c2cccs2)CCCCCN1` (centres undefined)?
Pf Dd2 growth: inactive

Results for CC(C)(C)OC(=O)N1CCC(c2c(C(=O)N3CCN(C4CCCCC4)CC3)cnn2-c2cccc(Cl)c2)CC1 ?
Pf Dd2 growth: 10µM*

What do the screens show for `COCC(=O)N(C1CCOCC1)C1CCN(C(=O)c2cccc(C)c2)CC1`?
Pf Dd2 growth: -25%

How did CCCNC(=O)N1CCC(O)(c2cnc(CN3CCC3)s2)CC1 do in these assays?
Pf Dd2 growth: inactive

How did CCNC(=O)N1CCCCCNC(=O)[C@@H]2CCC[C@@H]21 do in these assays?
Pf Dd2 growth: inactive

What do the screens show for `COc1cccc(-c2noc(-c3ccc(-c4cn[nH]c4)nc3)n2)c1OC`?
Pf Dd2 growth: -23%

What do the screens show for `Cc1ccccc1Nc1c(-c2ccc(N3CCOCC3)cc2)nc2ccc(Cl)cn12`?
Pf Dd2 growth: 8.9µM*

What do the screens show for `Cc1ccc(OC2(C(=O)N3CCCC3c3nccs3)CCNCC2)cc1` (centres undefined)?
Pf Dd2 growth: inactive

What do the screens show for `COC(=O)[C@@H]1Cc2ncn(Cc3ccc(Cl)cc3)c2CN1Cc1cccc(C#N)c1`?
Pf Dd2 growth: 11µM*

How did COc1ccc(N(CC(=O)NCc2ccc(F)cc2)S(=O)(=O)c2c(C)n[nH]c2C)cc1 do in these assays?
Pf Dd2 growth: 13%

How did COc1cccc(OCc2nc3c(n2Cc2ccccc2)C(=O)N(CCOc2ccccc2)CCN3)c1 do in these assays?
Pf Dd2 growth: -19%

What do the screens show for `Cc1cccc(CN2CCCOCCNC(=O)[C@@H]3CCCC[C@@H]32)c1`?
Pf Dd2 growth: inactive

How did COc1ccc(NC(=O)CN2CCN(CC(=O)Nc3ccccc3F)CC2)c(OC)c1 do in these assays?
Pf Dd2 growth: -1%

Results for Cc1cc(CNC(=O)[C@@H]2CCC[C@@H](NC(=O)NC3(c4ccccc4)CCOCC3)CN(C)C(=O)C2)no1 ?
Pf Dd2 growth: -11%

What do the screens show for `O=C([C@@H]1C[C@H](F)CN1S(=O)(=O)c1cccc(Br)c1)N1CCCCC1`?
Pf Dd2 growth: 1%

What do the screens show for `Cc1cnc(=O)[nH]c1SCC(=O)Nc1cc(C(F)(F)F)ccc1Cl`?
Pf Dd2 growth: 5%

How did Cc1noc(CN2CCc3nc(-c4ccc(F)cc4F)[nH]c3C2)n1 do in these assays?
Pf Dd2 growth: -7%

How did COc1cccc(-c2cc(C3CCN(C(=O)c4cc(C)ccc4C)CC3)[nH]n2)c1 do in these assays?
Pf Dd2 growth: -8%

What do the screens show for `CC(C)N1CC2CCC(C1)N2Cc1cccc(C#N)c1`?
Pf Dd2 growth: -8%[44.1 µM]

What do the screens show for `O=C(c1ccc(C(F)(F)F)cc1)N1CCN2C(=O)N(C3CCOCC3)C[C@H]2C1`?
Pf Dd2 growth: 1%[44.1 µM]

How did O=C1c2c(nc(COc3ccc(F)cc3)n2Cc2ccccc2)NCCN1Cc1ccccc1 do in these assays?
Pf Dd2 growth: inactive

Results for COC[C@H]1C[C@@H](NC(=O)c2cncnc2)[C@H](O)[C@@H]1O ?
Pf Dd2 growth: -2%[44.1 µM]

Results for NS(=O)(=O)c1ccc(C(=O)NCCn2cccn2)cc1 ?
Pf Dd2 growth: 4%

How did CCc1ccc2oc(C(=O)Nc3cccc(Cl)c3C)cc(=O)c2c1 do in these assays?
Pf Dd2 growth: 70%

How did CC(=O)N1CCCC2(C1)C(=NC1CCCC1)NC(=O)N2c1cc(F)cc(F)c1 (centres undefined) do in these assays?
Pf Dd2 growth: -13%

How did O=C1NCCCCCN(C(=O)Cc2cccc(F)c2)[C@H]2CCC[C@@H]12 do in these assays?
Pf Dd2 growth: -8%

How did COCCc1nn2c(=O)cc(COC(=O)c3ccc(C(C)(C)C)cc3)nc2s1 do in these assays?
Pf Dd2 growth: 14µM*

How did CCN(CC)Cc1ccc2c(c1)CN(C(=O)c1cncc(Br)c1)CCO2 do in these assays?
Pf Dd2 growth: 8.9µM*

What do the screens show for `CN(C(=O)CSc1nc2ccc(NC(=O)c3cccc(F)c3)cc2s1)c1ccccc1`?
Pf Dd2 growth: -15%

How did COc1ccc(NC(=O)N2CCCC(Cn3cnc4cccnc43)C2)cc1OC (centres undefined) do in these assays?
Pf Dd2 growth: -1%

How did CN1C(=O)C2(CCN(C(=O)CCn3cnnn3)CC2)c2ccccc21 do in these assays?
Pf Dd2 growth: inactive

How did COc1cc(Cl)c(C)cc1NC(=O)c1sc2nc(C)cc(C)c2c1N do in these assays?
Pf Dd2 growth: 4%

How did CCO[C@H]1CN(C(=O)CCc2ccc(-c3ccc(Cl)cc3)[nH]2)C[C@@H]1O do in these assays?
Pf Dd2 growth: -20%

How did O=C(CCc1ccccc1)N1C[C@@H](CO)[C@H](c2ccncc2)C1 do in these assays?
Pf Dd2 growth: 2%

How did O=C(Cc1c[nH]c2ccccc12)N[C@@H]1[C@@H]2CCO[C@@H]2[C@@H]1C1CCCC1 do in these assays?
Pf Dd2 growth: -18%

How did CCCCN1C(=O)c2[nH]nc(-c3ccccc3O)c2C1c1ccc(C(C)(C)C)cc1 (centres undefined) do in these assays?
Pf Dd2 growth: 2.8µM*

What do the screens show for `O=C(Cn1nnnc1CN1CCOCC1)N1CCN(c2ccc(Cl)cc2)CC1`?
Pf Dd2 growth: -13%

How did Cc1ccc(C(=O)N2CCC(C(NC(=O)c3ccccc3C)C(=O)NCC(C)C)CC2)cc1 (centres undefined) do in these assays?
Pf Dd2 growth: 7.9µM*

What do the screens show for `COc1ccc(C)cc1Nc1c2c(nc3nc(-c4cccs4)nn13)CCCC2`?
Pf Dd2 growth: 47%[0.594 µM]

How did COc1ccc(-c2cn3cccnc3n2)cc1NC(=O)Nc1cc(C)ccc1C do in these assays?
Pf Dd2 growth: 11µM*

Results for CCc1ccc(-n2c(=O)c3c4c(sc3n(Cc3ccc(F)cc3)c2=O)CCCC4)cc1 ?
Pf Dd2 growth: -13%

Results for Cc1ccc(C)c(Nc2nn3c(=O)c4ccc(C(=O)NCc5ccccc5)cc4nc3s2)c1 ?
Pf Dd2 growth: -11%

How did Cc1cnc(C2CCOCC2)n1CC1CCN(C(=O)CC2CCCC2)CC1 do in these assays?
Pf Dd2 growth: -15%

Results for O=S1(=O)NCC2(CCN(Cc3c[nH]c4ccccc34)C2)Oc2ncccc21 (centres undefined) ?
Pf Dd2 growth: inactive

Results for Cc1cc(NC(=O)CSc2nc3c([nH]c4ccccc43)c(=O)n2-c2ccccc2F)no1 ?
Pf Dd2 growth: 10µM*

Results for COc1cccc(N2C(=O)NC(=NC3CCCCC3)C23CCN(C(C)=O)C3)c1 (centres undefined) ?
Pf Dd2 growth: 16%

How did COc1ccc2nc(C[C@@H]3C[C@@H](C(C)C)[C@H](CNCc4ccccn4)C=C3C)[nH]c2c1 do in these assays?
Pf Dd2 growth: 0.63µM*

Results for COc1ccccc1-c1ccc2ncc(Nc3ccc(C(N)=O)cc3)n2n1 ?
Pf Dd2 growth: inactive

High-throughput results (PubChem BioAssay)
